Screening results from PubChem BioAssay.
CYP2C19 inhib: human CYP2C19 inhibition | 21% of 96,000 active | P33261 | AID 778 | inhibition, % at 5 µM | CYP2C19 Supersomes, luciferin-H EGE luminescence, 30 min;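 active means CYP2C19 inhibition above a set limit at 5 µM in the primary screen, cut at about 50% in these data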
Target sequence (P33261 whole entry, looked up): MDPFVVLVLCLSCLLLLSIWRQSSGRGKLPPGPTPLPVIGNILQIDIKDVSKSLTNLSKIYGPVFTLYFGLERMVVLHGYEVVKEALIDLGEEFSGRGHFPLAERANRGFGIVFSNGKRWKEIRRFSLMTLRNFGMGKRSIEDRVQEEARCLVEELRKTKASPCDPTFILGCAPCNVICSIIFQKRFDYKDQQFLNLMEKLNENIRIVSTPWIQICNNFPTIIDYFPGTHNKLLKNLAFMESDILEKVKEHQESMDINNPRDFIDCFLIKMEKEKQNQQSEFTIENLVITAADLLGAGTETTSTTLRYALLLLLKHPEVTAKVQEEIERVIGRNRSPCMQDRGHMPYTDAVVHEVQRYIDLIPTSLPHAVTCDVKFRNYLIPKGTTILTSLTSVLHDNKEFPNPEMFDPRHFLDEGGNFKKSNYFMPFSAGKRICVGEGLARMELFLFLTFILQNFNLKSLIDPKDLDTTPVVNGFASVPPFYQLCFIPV
CYP2C9 inh: blocks human cytochrome P450 2C9; CYP2C9 Supersomes, luciferin-H conversion, luminescence; inhibition, % at 5 µM; 20% of 96,000 active; AID 777;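 active means blocking of liver enzyme CYP2C9 beyond about 50% at 5 µM, limit read from the data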
CYP2C19 act: cytochrome P450 2C19 (human) activation; P33261; recombinant CYP2C19, luciferin-H EGE luminescence; active compounds read high; 0 = fully inhibited enzyme, 1 = untreated enzyme; activation factor at 5 µM; 96,000 tested, under 10 active; AID 1025;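 active means activation factor of at least 2 at 5 µM in the primary screen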
CYP2C9 act: activators of human CYP2C9 | activation factor at 5 µM | P11712 | recombinant CYP2C9, luciferin-H conversion, luminescence; active compounds read high; factor 1 = untreated enzyme, 0 = blocked | 1.4% of 96,000 active | AID 1024;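 active means activation factor of 2 or more for CYP2C9 at a 5 µM dose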
Cav3 T inh: inhibitors of human Cav3.2 T-type calcium channel; O95180; Cav3.2-expressing cells, Fluo-4 calcium fluorescence FDSS; active compounds read low; B-score at 10 µM; 4% of 100,000 active;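 active means single-dose well whose peak fluorescence ratio is a statistical outlier from its plate by either plate-standardised score or position-corrected B-score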
Hits are given with their value; – = inactive; · = no result given. Rows were chosen to be rich in hits. Some 27% of all compounds tested hit in one or more screens of this group.

SMILES	CYP2C19 inhib	CYP2C9 inh	CYP2C19 act	CYP2C9 act	Cav3 T inh
CCOc1ccccc1N1CCN(C(=O)c2cccc(-c3ccc(O)cc3)c2)CC1	74	87	–	–	·
Cc1ccc2c(c1)nnn2C1CCN(S(=O)(=O)c2ccc(C(=O)N(C)C3CCCCC3)cc2)CC1	–	–	–	–	–
Cc1cccc(CN2CCCC(C(=O)N3CCc4ccccc4C3)C2)c1 (stereo unspecified)	64.5	–	–	–	–
Cc1ccc(S(=O)(=O)Cc2ccc(C(=O)NCCCN3CCCC3=O)o2)cc1	–	–	–	–	–
CC(C)Oc1ccc(C(=O)N(Cc2ccco2)C2CCS(=O)(=O)C2)cc1 (stereo unspecified)	–	–	–	–	–
CCOC(=O)c1c(NC(=O)Nc2ccc(Cl)cc2)sc(C)c1C	–	–	–	–	–
CC(C)(C)Cc1nc2ccccc2n1CCc1ccccc1	84.7	–	–	–	-4.28
COc1cccc(-c2csc3nnc(SCC(=O)NCc4cccs4)n23)c1	59	–	–	–	–
c1cc2cn[nH]c2cc1NC1CCCCCC1	99	64	–	–	–
CCOc1ccccc1NC(=O)CSc1nccn1-c1ccccc1	67.1	–	–	2.4	·
CSCCC(C(=O)OCC(=O)c1ccc(C)c(C)c1)N1C(=O)c2cc(Cl)c(Cl)cc2C1=O (stereo unspecified)	–	–	–	–	–
CCOC(=O)CSc1nc2ccccc2c(=O)n1Cc1ccco1	–	–	–	–	–
O=C(NC1CCCCC1)N(Cc1ccccc1)Cc1ccco1	–	–	–	–	-9.1
CC(=O)C(Sc1nc(N2CCOCC2)nc(N2CCOCC2)n1)C(=O)Nc1ccccc1 (stereo unspecified)	–	55	–	–	–
CC(C)(C)c1ccc(S(=O)(=O)n2c(CN3CCOCC3)nc3ccccc32)cc1	–	–	–	–	–
Nc1nnc(SCCOc2ccccc2)s1	87	63	–	–	–
COc1ccc(CCNc2nc(-c3cccnc3)cs2)cc1OC	84	–	–	–	–
CC1CCN(C(=O)CSc2nnc(-c3cc4ccccc4cc3O)n2Cc2ccco2)CC1	66.7	74.4	–	–	–
CCOC(=O)N1CCN(S(=O)(=O)c2ccc(C(=O)Nc3sc4c(c3C#N)CCC4)cc2)CC1	–	75	–	–	·
Cc1ccc(C(=O)O/N=C2\CCS(=O)(=O)c3sccc32)cc1	–	–	–	–	–
CCCCN(C(=O)NC(=O)Nc1nc2ccc(OC)cc2s1)S(C)(=O)=O	–	–	–	–	–
Cc1cc(NCC(C)C)n2ncnc2n1	–	–	–	–	–
CC(C)(C)OC(=O)N1CCC(c2cc(=O)n3[nH]cc(C(=O)NC4CCCC4)c3n2)CC1	–	95	–	–	–
CC(C)[C@H](NC(=O)[C@H](CCCN=C(N)N)NC(=O)NC(Cc1ccccc1)C(=O)O)C(=O)NC(C=O)CCCN=C(N)N (stereo partly specified)	·	·	·	·	–
CCCCNC(=O)C1CCCN1C(=O)NC1CCCCC1 (stereo unspecified)	·	·	·	·	–
SMILES	CYP2C19 inhib	CYP2C9 inh	CYP2C19 act	CYP2C9 act	Cav3 T inh
CCOC(=O)c1ccc(NC(=O)CN2C(=O)C(=O)N(CC(C)C)C2=O)cc1	–	–	–	–	–
Nc1c(-c2ccccc2)nc(Cl)nc1-c1ccccc1	–	–	–	–	–
CCn1c(=O)cc(SCC(=O)N2CCN(c3ccccn3)CC2)c2ccccc21	72	51	–	–	·
COc1ccc(CNC(=O)Cn2cc([N+](=O)[O-])nc2C)cc1	–	–	–	–	–
Nc1nc(-c2ccc3c(c2)NC(=O)CO3)cs1	–	–	–	–	·
O=C(NC1CCCCC1)NC1CC2CCCC(C1)N2C1CCCC1 (stereo unspecified)	·	·	·	·	–
C/C(=N\OC(=O)c1ccc(Cl)cc1)c1nccs1	–	–	–	–	–
COc1ccc(C(C)=O)cc1CN(C)C	–	–	–	–	–
CCN(CC)S(=O)(=O)c1ccc(NC(=O)COC(=O)c2ccc(-n3nc(C)cc3C)cc2)cc1	85	71	–	–	–
